Screening data as filed in PubChem.
In the library only some 8.1% were active in any assay of this set; here they are far more common.
Sfp PPTase inh = blocks B. subtilis Sfp PPTase activity; actives 3.5% (n = 310,000); Biochemical Sfp PPTase activity, qHTS; Potency, µM, inactives show largest response in the series, negative = inhibition, most hits filed as inhibitors; Q9F4F7;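 also: the enzyme is Sfp with the accession as filed and its product quenches rhodamine fluorescence; 0% = enzyme reaction without inhibitor and -100% = no enzyme wells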
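Compounds were incubated with enzyme (final 15 nM) for 15 min at room temperature before substrate addition started the reaction. Fluorescence at 525 nm excitation, 598 nm emission was recorded immediately and after 30 minutes.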
ClpP mod = qHTS Assay for Activators of ClpP; actives 1.9% (n = 340,000); purified B. subtilis ClpP, FRET peptide cleavage, 20 min; ATP-dependent Clp protease proteolytic subunit (Bacillus subtilis (strain 168)), P80244; Potency, µM (highest dose often 57.5 µM), for the others: at the highest dose activity change, negative = active; active = well fitted falling curve with a large enough effect; inconclusive = small, poorly fitted or top-dose-only effect; inactive = no such curve, though single readings can be large or run the other way; also: the source files actives as falling curves though it sought activators and does not explain the sign; nearly all actives have a fitted effect of over 65% in size
Target sequence (P80244 whole entry, looked up): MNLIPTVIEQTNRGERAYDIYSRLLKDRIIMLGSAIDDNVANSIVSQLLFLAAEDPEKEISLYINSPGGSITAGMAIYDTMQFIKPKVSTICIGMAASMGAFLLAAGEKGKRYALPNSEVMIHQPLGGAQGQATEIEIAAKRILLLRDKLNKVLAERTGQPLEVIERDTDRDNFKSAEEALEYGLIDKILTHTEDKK
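Purified B. subtilis ClpP, 10 microg/mL final in Tris/HCl pH8 with KCl, BSA, glycerol and Tween-20, cleaved an Abz/nitrotyrosine-quenched decapeptide. Fluorescence (ex 320, em 430) was read at 0 and 20 min at room temperature. Delta was normalized to 5.8 microM ADEP and DMSO/no-enzyme controls.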
PINK1 expr mod = modulators of PINK1 expression. AID 624263. Potency, µM (titrated, usually from 76.6 µM), without a hit: at the highest dose activation (PINK1 increase), usual class: activators. PINK1 immunofluorescence, high-content cytometry, 24 h. actives 0.2% (n = 410,000); active = well fitted activation curve with a large enough effect; inconclusive = small, poorly fitted or top-dose-only effect; cell line not stated here; also: % of control where 0% means no effect; nearly all actives have a fitted effect of over 65% in size
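PINK1 protein, normally rapidly degraded, was detected by immunofluorescence after 24 hour compound treatment of a stable cell line. Titration data (5 concentrations) came from laser-scanning cytometry, with CCCP-treated wells as controls.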
RORgamma inh = ROR gamma (mouse) transcription inhibition; P51450; Drosophila S2 Gal4-RORgamma UAS-luciferase reporter, 20 h; Potency, µM (top dose mostly 53.6 µM), for the others: at the top dose activity change, negative = inhibition, hits mostly inhibitors; actives 5.4% (n = 310,000); AID 2551; also: % is scaled to controls: 0 for no effect and ±100 for the full control effect; nearly all actives have a fitted effect of over 60% in size
Target sequence (P51450 whole entry, looked up, the tested form may be a part): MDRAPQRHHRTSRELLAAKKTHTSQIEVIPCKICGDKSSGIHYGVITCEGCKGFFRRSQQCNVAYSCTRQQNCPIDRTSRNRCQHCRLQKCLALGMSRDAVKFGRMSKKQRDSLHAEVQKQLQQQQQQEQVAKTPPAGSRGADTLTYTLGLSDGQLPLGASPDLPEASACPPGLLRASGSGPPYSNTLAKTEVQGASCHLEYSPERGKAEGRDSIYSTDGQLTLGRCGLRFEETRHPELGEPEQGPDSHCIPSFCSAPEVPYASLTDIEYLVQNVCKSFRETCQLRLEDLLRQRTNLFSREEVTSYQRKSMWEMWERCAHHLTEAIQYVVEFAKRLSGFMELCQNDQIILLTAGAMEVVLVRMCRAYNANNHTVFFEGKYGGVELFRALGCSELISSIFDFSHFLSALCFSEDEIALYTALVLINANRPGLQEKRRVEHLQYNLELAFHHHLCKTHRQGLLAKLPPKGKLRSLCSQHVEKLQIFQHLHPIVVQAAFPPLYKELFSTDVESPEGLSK
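Drosophila Schneider cells stably carrying a metallothionein-driven Gal4 DBD–ROR gamma fusion and a UAS-Photinus luciferase reporter were exposed to compound for 1 hr, then induced with copper sulfate (700 uM final) for 20 hr at ambient temperature before luminescence reading.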
Epigenetic derep = epigenetic control regulation, reporter derepression; murine LDR cells, GFP reporter derepression, 30 h; Potency, µM (titrated, usually from 53.9 µM), without a hit: top-dose GFP activation, actives largely listed as activators; actives 0.2% (n = 280,000); AID 1865; also: % of control where 0% means no effect; nearly all actives have a fitted effect of over 60% in size
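In this reporter-derepression format, murine cells bearing a silenced integrated CMV-GFP locus incubate with test compound (30 h, 37 C), then are washed and imaged; fluorescent objects of 20–120 um count as induced cells.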
Gal4-VP16 FLuc = inhibits Gal4-VP16 luciferase reporter, ROR gamma counter-screen. Drosophila S2 Gal4-VP16 UAS-luciferase, luminescence, 20 h. Potency, µM (highest dose often 53.6 µM), inactives show at the highest dose activity, negative = inhibition, usual class: inhibitors. actives 3.5% (n = 310,000);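 also: Gal4-VP16 expression switched on by copper sulfate through the metallothionein promoter; % is scaled to controls: 0 for no effect and ±100 for the full control effect; nearly all actives have a fitted effect of over 50% in size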
An asterisk follows results filed as active; ? = inconclusive; / = no result given; ! = not confirmed by another sample; [ ] = dose if it differs, or a comment. Unless noted, calls follow the shape of the dose curve; as a rule, active = well fitted curve in the direction sought with a large enough effect; inconclusive = small, poorly fitted or top-dose-only effect, or another doubt; inactive = no such curve, though single readings can be large; an effect the other way counts as inactive or inconclusive. Potency is read from the fitted curve at half-maximal effect.

SMILES	Sfp PPTase inh	ClpP mod	PINK1 expr mod	RORgamma inh	Epigenetic derep	Gal4-VP16 FLuc
O=C(O)CCC(NC(=O)c1cncc(O)c1)C(=O)O (stereo not drawn)	14%	25µM*	11%	5%	0%	1%
O=C(Nc1ccc(N2CCCCC2)cc1)c1ccccc1	-1%	0%	/	3.5µM*	-1%	?
O=c1[nH]c(=O)n(-c2ccccc2)c2c1C(C(F)(F)F)(C(F)(F)F)N=C(CCC1CCCCC1)N2	3%	-4%	16%	-1%	-3%	-16%
COc1ccc(/C=C2\N=C(SC)NC2=O)cc1	2%	0%	-1%	13µM*	-1%	?
Cc1cccc(C(=O)NC(=S)Nc2ccc(S(=O)(=O)N(C)c3ccccc3)cc2)c1	-1%	4%	1%	11µM*	1%	?
CCCCOC(=O)c1ccc(OC(=O)c2sc3ncn(Cc4cccc(F)c4)c(=O)c3c2C)cc1	/	-27%	-1%	/	1%	/
COc1ccc(C(=S)NCS(=O)(=O)c2ccc(C)cc2)cc1	?	-2%	-2%	16µM*	0%	?
CCn1ccc2cc(S(=O)(=O)N3CCCN(C(=O)Nc4cc(Cl)ccc4C)CC3)ccc21	/	-4%	-1%	/	2%	/
CC1(C)OC(=O)C2(Cc3ccc(Cl)cc3N3CCCCC32)C(=O)O1 (stereo not drawn)	/	0%	1%	/	/	/
Cc1oc(-c2ccc(-c3ccccc3)cc2)nc1CN(C)C1CCOC1 (stereo not drawn)	3%	-7%	2%	14µM*	1%	?
S=C(NCCN1CCOCC1)N/N=C/c1cccs1	-2%	0%	2%	1.3µM*	/	4.5µM*
CCc1nnc(NC(=O)CCS(=O)(=O)Cc2ccccc2)s1	13%	/	0%	14%	/	6%
Cc1ccc(Nc2ccc(N3CCN(C(=O)c4ccc([N+](=O)[O-])cc4)CC3)nn2)cc1	/	2%	0%	/	-3%	/
Cc1c(C(=O)Nc2cccc(C#N)c2)sc2nc3n(c(=O)c12)CCCCC3	/	0%	2%	/	1%	/
O=C(CC1S/C(=N/N=C/c2cccs2)NC1=O)Nc1ccccc1F (stereo not drawn)	-10%	-1%	4%	8.9µM*	0%	-23%
COc1ccc(/C=C2\SC(=O)N(CC(=O)Nc3cccc(C)c3)C2=O)cc1O	4%	/	5%	?	/	18µM*
COc1ccc(/C=N/NC(=S)Nc2ccccc2)cc1COc1ccc(Br)cc1	-6%	-2%	10%	0.32µM*	0%	2.2µM*
COc1ccc(C2c3cc(OC)c(OC)cc3CC(=O)N2c2ccc(C)c(F)c2)cc1 (stereo not drawn)	/	-2%	3%	/	1%	/
COC(=O)c1sccc1NC(=S)Nc1ccc(OC)cc1	-15%	/	0%	6.3µM*	-5%	14µM*
C=CCn1c(SCC(C)=O)nc2scc(-c3ccco3)c2c1=O	7.1µM*	/	9%	?	/	?
COC(=O)CSc1nc2cc(C)ccc2cc1C#N	-2%	-7%	11%	-14%	16µM*	-5%
CCc1ccc(NC(=O)Nc2ccsc2C(=O)OC)cc1	-3%	-15%	-2%	8.9µM*	/	?
Cc1ccc(-c2nn(-c3ccc(F)cc3F)c3c2cnc2ccc(F)cc23)cc1	/	-4%	1%	/	-1%	/
S=c1[nH]nc(CCc2nc3ccccc3[nH]2)n1-c1ccccc1	?	-1%	0%	3%	4%	-15%
COc1ccc2ccccc2c1C1CC(=O)N2CN(C)CSC2=C1C#N (stereo not drawn)	7.9µM*	-1%	0%	?	-1%	2%
SMILES	Sfp PPTase inh	ClpP mod	PINK1 expr mod	RORgamma inh	Epigenetic derep	Gal4-VP16 FLuc
COCC(C)N=C1NN=C(c2ccc(NC(C)=O)cc2)CS1 (stereo not drawn)	40µM*	/	-1%	?	?	25%
O=C(O)c1ccc(C(=O)Nc2cccc3cccnc23)cc1	/	/	-1%	/	/	/
Cc1ccc([N+](=O)[O-])cc1NC1OC(CO)C(O)C1O (stereo not drawn)	15%	0%	-1%[38.3 µM]	-19%	-1%	1%
CS(=O)(=O)N(CC(=O)N1CCN(C(c2ccccc2)c2ccccc2)CC1)C1CCCCC1	3%	0%	/	13µM*	0%	-1%
Cc1ccc(NS(=O)(=O)c2cccc(C(=O)NCCc3c[nH]c4ccccc34)c2)c(C)c1	39%	/	?	?	-1%	22µM*
Cc1cccc(NC(=O)CSC2=Nc3ccccc3C3=NC(CC(=O)NCc4cccs4)C(=O)N23)c1 (stereo not drawn)	/	-5%	1%	/	0%	/
COC(=O)c1ccc(-c2ccc(C(c3c(C)[nH][nH]c3=O)c3c(C)[nH][nH]c3=O)o2)cc1	50µM*	/	0%	-27%	1%	3%
Cc1ccccc1OCC(=O)N/N=C/c1cn(Cc2ccccc2)c2ccccc12	-1%	0%	0%	18µM*	1%	?
c1cncc(OC2CCN(Cc3ccc4c(c3)CN(Cc3ccc5c(c3)CCO5)CCO4)CC2)c1	/	/	0%	/	/	/
CCOC(=O)c1cc(C)sc1NC(=S)Nc1ccccc1	?	-1%	2%	?	0%	3.2µM*
O=C(Cc1cccs1)Nc1nnc(SCc2ccc(Br)cc2)s1	12%	2%	12%	-25%	1%	-12%
Cc1cccc2cc(CN(CC3CCCO3)C(=O)c3ccccc3F)c(N(C)C)nc12 (stereo not drawn)	/	/	0%	/	/	/
Cc1ccc(-c2nc(=S)c3c(n2Cc2ccco2)CCCC3)cc1	-49%	-2%	-1%	-29%	-8%	-10%
CN1CCN(c2nc(-c3cccs3)cc(C(F)(F)F)n2)CC1	9%	-14%	0%	-16%	0%	-12%
Cn1c(=O)c(/C=C/c2ccc(F)cc2)nc2ccccc21	-16%	-1%	2%	13%	3%	-4%
NC(=S)Nc1cccc2cc3ccccc3cc12	?	-6%	2%	13µM*	0%	-82%
CCOC(=O)c1cc(CC)sc1NC(=O)c1ccc2c(c1)OCCO2	?	25µM*	11%	9%	-1%	-4%
O=C(O)Cc1c(Cl)ccc(Cl)c1Cl	5%	/	/	-8%	/	-10%
CCOC(=O)c1c(-c2ccccc2)csc1NC(=O)c1cc(-c2ccc(Cl)cc2)on1	/	-4%	2%	/	-2%	/
Cc1ccccc1OCC(=O)NNC(=S)NC(=O)c1ccccc1[N+](=O)[O-]	22%	-1%	-1%	-8%[10 µM]	-1%	-24%
Cc1ccc(C2Oc3ccccc3C3=C2C(c2cccs2)n2ncnc2N3)cc1 (stereo not drawn)	-15%	-8%	5%	11µM*	1%	?
CC(=O)SC1CC(=O)N(c2ccc(C(C)(C)C)cc2)C1=O (stereo not drawn)	6%	/	2%	7.1µM*	1%	?
Cc1cc(C)n2c(Nc3ccccc3)c(-c3ccccc3)nc2n1	/	-1%	-2%	/	0%	/
